Data taken from PubChem BioAssay (NCI).
This is part of a sample that, as a whole, favours compounds with a hit. Of some 83,000 tested, about 20% had one in any assay.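 Single-concentration screen, 48 h exposure, 96-well plates. Endpoint: percent growth. Below 10 = active.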 Active and inactive are the calls of the source.

tested on: MDA-MB-468 breast; test: NCI-60 one-dose screen, 48 h (100 = growth as untreated, 0 = no growth, -100 = all killed); conditions: 10 µM unless noted

Row | SMILES | growth
1 | COc1ccc(OC)c(Cn2cc3c(c2)-c2oncc2CC3)c1 | 3.48% (active)
2 | COC(=O)/C=C1/SC(=Nc2ccc(C(F)(F)F)cc2)N(CCc2c[nH]c3ccc(O)cc23)C1=O | 8.44% (active)
3 | CC(C)NC(=O)c1cc(-c2ccc(NC(=O)Nc3ccc(F)c(C(F)(F)F)c3)cc2)nc2cccnc12 | 81.4% (inactive)
4 | Clc1ccc2[nH]cc(-c3cncn3CCc3ccccc3)c2c1 | 7.96% (active)
5 | O=C1OC(c2ccccc2)=N/C1=C\c1ccc([N+](=O)[O-])cc1 | 94.6% (inactive)
6 | CN1CCc2c(Sc3ccc(C(=O)NO)cc3)c3ccccc3n2C1 | 21% (inactive)
7 | CN(C)c1nc(N)nc(Cn2c(-c3nonc3N)nc3ccccc32)n1 | 23.2% (inactive)
8 | CN(C)C(=O)C1=NC(CO)C(=O)N(c2ccc(Cl)cc2)N1 (stereo not given) | 95.2% (inactive)
9 | CCCOc1ccc(/C=N/Nc2cc(C)nc3ccc(Cl)cc23)cc1 | 8.78% (active)
10 | N#CSc1c[nH]c2ccc(/C=C/C(=O)/C=C(/C=C/c3ccc4[nH]cc(SC#N)c4c3)OB(F)F)cc12 | -49% (active)
11 | CC(C)c1ccc(Cn2ccc3c4c(N)nc(NC5CC5)nc4ccc32)cc1 | -76% (active)
12 | CC(=O)N[C@@H](CCC(N)=O)C(=O)O | 108% (inactive)
13 | Cn1ncc2ncc(-c3ccc4ncc(C#N)c(N5CCc6cc(F)c(Cl)cc65)c4c3)cc21 | 8.25% (active)
14 | CC1CCN(C(=O)OCc2nc3nc(Cl)nc(N4CCOCC4)c3[nH]2)CC1 | -59.5% (active)
15 | N#CC1C(C#N)C2c3ccccc3C=CN2C1C(=O)c1ccc(Br)cc1 (stereo not given) | 99.6% (inactive)
16 | CSc1nc2ccccc2cc1/C=C1/C=C(c2ccccc2)NC1=O | 61.6% (inactive)
17 | O=c1c(CNc2ccc(S(=O)(=O)Nc3ncccn3)cc2)coc2ccccc12 | 108% (inactive)
18 | c1ccc(Nc2ccc(Nc3nc(-c4ccccc4)nc4ccccc34)cc2)cc1 | 82.3% (inactive)
19 | CCOC(=O)c1sc(-c2ccc(OS(=O)(=O)c3ccc(Br)s3)c(C=O)c2)nc1C | 18.1% (inactive)
20 | CCOC(=O)c1c(NC(=S)Nc2ccc([N+](=O)[O-])cc2)sc2c1CCCCC2 | 71.2% (inactive)

Row | SMILES | growth
21 | O=C1NCCc2c1noc2-c1ccccc1 | 99.2% (inactive)
22 | CC(C)n1nc(-c2ccc3oc(N)nc3c2)c2c(N)ncnc21 | -34.1% (active)
23 | CCN(CC)c1ccc2cc(C(Nc3ccc(Cl)cc3)c3nnnn3C(C)(C)C)c(=O)oc2c1 (stereo not given) | 109% (inactive)
24 | Cc1ccc(C2CC(c3ccc(Nc4nc(NCCO)nc(NCCO)n4)cc3)=NN2c2ccc(Cl)cc2)cc1 (stereo not given) | 73.2% (inactive)
25 | O=C1/C(=C\c2ccc(Br)o2)SC(=S)N1CCc1ccc(O)cc1 | 28.2% (inactive)
26 | C/C(=N\NC(=S)Nc1ccc(Br)cc1)c1cc2ccccc2oc1=O | -23.5% (active)
27 | O=C1CSC(=S)N1CCc1ccc(O)cc1 | 40.5% (inactive)
28 | NC(=NCCCC1(c2ccccc2)CCCC1)Nc1ccc(Cl)cc1 | -83.1% (active)
29 | Nc1cc(O)cc2cccnc12 | 109% (inactive)
30 | O=C(NNC(=S)Nc1ccccc1)c1ccc(Nc2ncnc3c2cnn3-c2cccc(Br)c2)cc1 | 101% (inactive)
31 | CS(=O)(=O)c1ccc(Nc2nc(N[C@H]3CCCC[C@H]3N)nc3cc[nH]c(=O)c23)cc1 | -75.2% (active)
32 | [Cl][Ru].c1ccc(-c2cc(-c3ccccn3)nc(-c3ccccn3)c2)cc1.c1ccc(-c2ccnc3c2ccc2c(-c4ccccc4)ccnc23)cc1 | -66.3% (active)
33 | CCn1cc(-c2[nH]c(=S)ncc2-c2ccc(Cl)cc2)c(-c2ccc(Br)cc2)n1 | 121% (inactive)
34 | Cc1cc(C(C)(C)C)cc(C)c1Br | 113% (inactive)
35 | [O-]/[N+](=C\C=C\c1ccccc1)c1ccccc1 | 113% (inactive)
36 | N#C/C(=C\c1ccc([N+](=O)[O-])s1)c1nc2cc(Cl)ccc2s1 | 93.7% (inactive)
37 | O=C1/C(=C/c2ccccc2)SC(=Nc2ccccc2)N1Nc1ccccc1 | 1.39% (active)
38 | COc1ccc2c(c1)[n+](=O)c(/C=C/C(=O)c1cc(OC)c(OC)c(OC)c1)c(C)n2[O-] | 24.9% (inactive)
39 | Cc1ccc2nc3ccccc3c(NCc3ccccc3)c2c1 | -11% (active)
40 | CC1(C)CC[C@]23CC[C@]4(C)[C@H](CC[C@@H]5[C@@]6(C)C/C(=C/c7ccncc7)C(=O)C(C)(C)[C@@H]6CC[C@]54C)[C@H]2[C@H]1OC3 | 91.1% (inactive)
